# Measurements reported in paper PMC7862700, “An all-to-all approach to the identification of sequence-specific readers for epigenetic DNA modifications on cytosine”.
# What was measured:
# Assay in all cases: DAPPL (digital affinity profiling via proximity ligation, sequencing); 10 mM Tris-HCl pH 7.5, 50 mM NaCl, 1 mM DTT, 4% glycerol, room temperature, 30 min; GST-TFs on glutathione beads, 16-mer random dsDNA library, 0.1% formaldehyde crosslink after washing; high values mean tight binding
# FLI1 = target: T1, FLI1 (Homo sapiens, UniProt Q01543 1-452); conditions: protein: recombinant; tags: N-terminal GST; dsDNA, one strand shown
# T1 sequence: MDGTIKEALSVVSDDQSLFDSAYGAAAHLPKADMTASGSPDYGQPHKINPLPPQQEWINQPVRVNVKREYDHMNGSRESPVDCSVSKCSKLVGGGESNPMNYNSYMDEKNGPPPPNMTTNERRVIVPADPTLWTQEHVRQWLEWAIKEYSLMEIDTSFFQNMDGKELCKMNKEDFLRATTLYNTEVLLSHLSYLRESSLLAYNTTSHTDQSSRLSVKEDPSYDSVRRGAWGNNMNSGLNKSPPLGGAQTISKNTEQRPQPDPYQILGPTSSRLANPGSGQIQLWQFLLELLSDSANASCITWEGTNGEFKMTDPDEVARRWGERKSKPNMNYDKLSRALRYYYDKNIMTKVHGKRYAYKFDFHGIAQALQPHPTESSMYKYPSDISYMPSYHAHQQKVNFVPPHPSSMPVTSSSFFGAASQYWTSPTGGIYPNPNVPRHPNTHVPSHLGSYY
# Procedure, shortened: (§1)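 Binding signal is each hexamer's read frequency for a factor divided by its frequency in the tag-only sample. The factors were GST-fused human transcription factors from yeast, captured on glutathione beads, DNA-barcoded and pooled with that sample. Pools were incubated with 200 nmole of a random double-stranded 16-mer DNA library in Tris/NaCl/DTT/glycerol buffer at room temperature for 30 min, then washed, crosslinked with 0.1% formaldehyde, proximity-ligated with BsaI/T4 ligase (1 h, 37 °C), PCR-amplified and sequenced on an Illumina NextSeq500.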
# ELK1 = target: T2, ELK1 (Homo sapiens, UniProt P19419 1-428); conditions: protein: recombinant; tags: N-terminal GST; dsDNA, one strand shown
# T2 sequence: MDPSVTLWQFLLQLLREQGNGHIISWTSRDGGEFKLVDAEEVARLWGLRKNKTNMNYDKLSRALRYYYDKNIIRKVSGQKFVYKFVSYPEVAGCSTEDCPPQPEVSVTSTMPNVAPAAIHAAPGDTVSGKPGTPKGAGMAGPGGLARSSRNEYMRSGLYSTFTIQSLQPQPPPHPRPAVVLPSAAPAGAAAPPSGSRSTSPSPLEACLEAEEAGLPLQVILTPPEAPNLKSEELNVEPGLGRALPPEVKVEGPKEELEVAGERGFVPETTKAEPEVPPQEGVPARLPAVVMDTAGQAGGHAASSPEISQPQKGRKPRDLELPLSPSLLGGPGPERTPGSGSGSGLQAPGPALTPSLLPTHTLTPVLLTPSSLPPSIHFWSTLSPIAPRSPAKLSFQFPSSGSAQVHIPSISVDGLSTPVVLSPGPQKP
# Procedure, shortened: as §1
# GABPA = target: T3, GABPA (Homo sapiens, UniProt Q06546 1-454); conditions: protein: recombinant; tags: N-terminal GST; dsDNA, one strand shown
# T3 sequence: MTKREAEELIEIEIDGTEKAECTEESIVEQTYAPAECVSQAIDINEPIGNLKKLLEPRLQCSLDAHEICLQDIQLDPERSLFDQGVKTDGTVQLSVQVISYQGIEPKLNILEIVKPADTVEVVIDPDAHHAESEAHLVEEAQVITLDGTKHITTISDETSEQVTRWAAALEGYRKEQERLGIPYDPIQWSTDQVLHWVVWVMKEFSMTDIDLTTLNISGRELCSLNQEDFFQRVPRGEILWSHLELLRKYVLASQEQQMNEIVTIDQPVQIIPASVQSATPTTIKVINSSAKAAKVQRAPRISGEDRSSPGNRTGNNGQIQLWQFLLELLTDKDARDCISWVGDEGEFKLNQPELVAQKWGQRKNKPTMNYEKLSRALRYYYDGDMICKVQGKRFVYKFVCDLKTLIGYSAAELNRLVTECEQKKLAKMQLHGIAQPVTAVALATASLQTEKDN
# Procedure, shortened: as §1
# ERG = target: T4, ERG (Homo sapiens, UniProt P11308 1-479); conditions: protein: recombinant; tags: N-terminal GST; dsDNA, one strand shown
# T4 sequence: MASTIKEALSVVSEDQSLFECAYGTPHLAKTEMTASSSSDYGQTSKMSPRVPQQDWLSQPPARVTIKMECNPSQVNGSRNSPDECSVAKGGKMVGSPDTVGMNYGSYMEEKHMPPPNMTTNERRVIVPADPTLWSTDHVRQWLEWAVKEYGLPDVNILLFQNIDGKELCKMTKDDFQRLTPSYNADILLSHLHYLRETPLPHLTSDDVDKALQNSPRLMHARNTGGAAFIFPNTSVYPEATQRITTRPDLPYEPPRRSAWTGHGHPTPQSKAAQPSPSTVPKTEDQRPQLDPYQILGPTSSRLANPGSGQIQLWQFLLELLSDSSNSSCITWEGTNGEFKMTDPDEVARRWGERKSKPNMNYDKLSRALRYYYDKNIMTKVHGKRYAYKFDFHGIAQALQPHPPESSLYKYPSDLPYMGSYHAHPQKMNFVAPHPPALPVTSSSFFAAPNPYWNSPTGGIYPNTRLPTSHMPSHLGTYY
# Procedure, shortened: as §1
# ELF1 = ELF1 (Homo sapiens, UniProt P32519 1-619); conditions: protein: recombinant; tags: N-terminal GST; dsDNA, one strand shown
# Sequence of ELF1 (P32519 whole entry): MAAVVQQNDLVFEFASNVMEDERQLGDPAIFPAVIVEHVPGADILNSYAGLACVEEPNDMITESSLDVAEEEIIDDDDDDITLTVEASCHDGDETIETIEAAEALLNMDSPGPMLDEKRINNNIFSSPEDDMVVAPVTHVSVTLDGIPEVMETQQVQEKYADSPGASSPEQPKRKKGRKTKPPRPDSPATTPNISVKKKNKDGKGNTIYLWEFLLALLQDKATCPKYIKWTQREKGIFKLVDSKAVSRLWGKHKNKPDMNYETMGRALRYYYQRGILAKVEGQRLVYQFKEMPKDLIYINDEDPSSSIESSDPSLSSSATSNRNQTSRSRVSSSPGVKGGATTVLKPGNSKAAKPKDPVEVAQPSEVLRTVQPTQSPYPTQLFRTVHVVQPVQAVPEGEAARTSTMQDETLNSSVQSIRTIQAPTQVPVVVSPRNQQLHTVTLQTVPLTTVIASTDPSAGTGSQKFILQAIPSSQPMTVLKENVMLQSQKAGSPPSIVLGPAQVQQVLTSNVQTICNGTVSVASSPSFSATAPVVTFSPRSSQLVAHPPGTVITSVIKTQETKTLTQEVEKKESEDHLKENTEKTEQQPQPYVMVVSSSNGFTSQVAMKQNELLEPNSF
# Procedure, shortened: as §1
# EHF = target: T5, EHF (Homo sapiens, UniProt Q9NZC4 1-300); conditions: protein: recombinant; tags: N-terminal GST; dsDNA, one strand shown
# T5 sequence: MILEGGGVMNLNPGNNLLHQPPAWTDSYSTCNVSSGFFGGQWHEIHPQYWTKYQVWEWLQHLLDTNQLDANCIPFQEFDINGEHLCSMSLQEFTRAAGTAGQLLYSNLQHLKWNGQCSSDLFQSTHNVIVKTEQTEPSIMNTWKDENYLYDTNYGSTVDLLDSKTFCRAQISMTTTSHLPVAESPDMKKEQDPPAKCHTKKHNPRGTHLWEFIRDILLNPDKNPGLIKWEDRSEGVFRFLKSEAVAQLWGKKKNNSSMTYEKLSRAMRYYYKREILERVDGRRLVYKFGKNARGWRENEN
# Procedure, shortened: as §1
# SPI1 = SPI1 (Homo sapiens, UniProt P17947 1-270); conditions: protein: recombinant; tags: N-terminal GST; dsDNA, one strand shown
# Procedure, shortened: as §1
# SPIB = SPIB (Homo sapiens, UniProt Q01892 1-262); conditions: protein: recombinant; tags: N-terminal GST; dsDNA, one strand shown
# Sequence of SPIB (Q01892 whole entry): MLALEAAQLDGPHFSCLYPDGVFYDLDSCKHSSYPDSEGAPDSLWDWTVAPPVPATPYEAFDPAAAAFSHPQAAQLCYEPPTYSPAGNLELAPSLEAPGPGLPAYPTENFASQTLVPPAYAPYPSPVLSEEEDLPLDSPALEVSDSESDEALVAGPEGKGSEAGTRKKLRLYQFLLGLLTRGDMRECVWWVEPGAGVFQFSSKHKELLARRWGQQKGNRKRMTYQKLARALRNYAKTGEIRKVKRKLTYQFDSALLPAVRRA
# Procedure, shortened: as §1
# ELK3 = target: T6, ELK3 (Homo sapiens, UniProt P41970 1-407); conditions: protein: recombinant; tags: N-terminal GST; dsDNA, one strand shown
# T6 sequence: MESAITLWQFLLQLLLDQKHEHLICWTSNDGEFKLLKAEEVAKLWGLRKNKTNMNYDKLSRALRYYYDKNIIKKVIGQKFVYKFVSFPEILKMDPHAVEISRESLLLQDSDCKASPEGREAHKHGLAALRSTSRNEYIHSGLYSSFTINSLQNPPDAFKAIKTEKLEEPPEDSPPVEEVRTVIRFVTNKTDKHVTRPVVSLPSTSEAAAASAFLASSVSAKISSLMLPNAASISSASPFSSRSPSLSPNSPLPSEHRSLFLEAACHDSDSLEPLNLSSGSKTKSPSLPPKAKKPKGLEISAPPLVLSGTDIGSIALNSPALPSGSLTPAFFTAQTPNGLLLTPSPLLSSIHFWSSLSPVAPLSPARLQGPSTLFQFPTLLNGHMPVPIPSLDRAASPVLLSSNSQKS
# Procedure, shortened: as §1
# FEV = target: T7, FEV (Homo sapiens, UniProt Q99581 1-238); conditions: protein: recombinant; tags: N-terminal GST; dsDNA, one strand shown
# T7 sequence: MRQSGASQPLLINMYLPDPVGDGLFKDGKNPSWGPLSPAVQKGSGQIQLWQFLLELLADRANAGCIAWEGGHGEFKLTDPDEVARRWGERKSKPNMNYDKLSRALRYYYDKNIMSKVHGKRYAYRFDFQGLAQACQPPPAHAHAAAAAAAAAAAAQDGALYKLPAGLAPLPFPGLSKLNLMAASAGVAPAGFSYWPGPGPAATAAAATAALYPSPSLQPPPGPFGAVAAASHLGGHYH
# Procedure, shortened: as §1
# ETV5 = ETV5 (Homo sapiens, UniProt P41161 1-510); conditions: protein: recombinant; tags: N-terminal GST; dsDNA, one strand shown
# Sequence of ETV5 (P41161 whole entry): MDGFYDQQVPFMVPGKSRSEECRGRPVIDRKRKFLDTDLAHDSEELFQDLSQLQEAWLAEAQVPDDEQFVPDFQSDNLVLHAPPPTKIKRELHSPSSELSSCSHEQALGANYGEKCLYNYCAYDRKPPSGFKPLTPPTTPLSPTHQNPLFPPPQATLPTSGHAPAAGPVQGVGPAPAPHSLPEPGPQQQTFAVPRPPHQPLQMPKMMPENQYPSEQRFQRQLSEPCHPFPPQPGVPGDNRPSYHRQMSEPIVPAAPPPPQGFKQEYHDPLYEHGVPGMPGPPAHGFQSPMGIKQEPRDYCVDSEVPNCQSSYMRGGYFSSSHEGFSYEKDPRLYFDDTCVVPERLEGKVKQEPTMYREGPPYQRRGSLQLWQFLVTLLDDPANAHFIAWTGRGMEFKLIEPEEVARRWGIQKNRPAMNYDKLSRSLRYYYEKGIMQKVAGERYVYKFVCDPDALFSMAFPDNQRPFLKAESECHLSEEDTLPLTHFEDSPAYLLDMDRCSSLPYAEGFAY
# Procedure, shortened: as §1
# HSF1 = HSF1 (Homo sapiens, UniProt Q00613 1-529); conditions: protein: recombinant; tags: N-terminal GST; chain copies: 3; dsDNA, one strand shown
# Sequence of HSF1 (Q00613 whole entry): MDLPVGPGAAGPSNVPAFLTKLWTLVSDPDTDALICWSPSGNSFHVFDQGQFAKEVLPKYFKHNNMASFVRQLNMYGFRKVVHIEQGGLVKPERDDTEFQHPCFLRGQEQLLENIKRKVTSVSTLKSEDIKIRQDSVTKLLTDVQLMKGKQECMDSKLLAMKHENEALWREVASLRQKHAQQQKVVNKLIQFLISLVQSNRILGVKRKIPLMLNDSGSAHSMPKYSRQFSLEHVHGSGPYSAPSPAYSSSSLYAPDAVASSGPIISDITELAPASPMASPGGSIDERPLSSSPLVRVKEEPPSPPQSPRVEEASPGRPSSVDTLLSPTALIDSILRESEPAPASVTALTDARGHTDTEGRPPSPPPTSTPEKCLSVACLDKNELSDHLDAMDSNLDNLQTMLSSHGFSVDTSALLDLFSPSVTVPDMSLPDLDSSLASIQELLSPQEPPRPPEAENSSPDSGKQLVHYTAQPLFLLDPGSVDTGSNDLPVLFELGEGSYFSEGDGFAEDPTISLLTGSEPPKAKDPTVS
# Procedure, shortened: as §1
# SPIC = target: T8, SPIC (Homo sapiens, UniProt Q8N5J4 1-248); conditions: protein: recombinant; tags: N-terminal GST; dsDNA, one strand shown
# T8 sequence: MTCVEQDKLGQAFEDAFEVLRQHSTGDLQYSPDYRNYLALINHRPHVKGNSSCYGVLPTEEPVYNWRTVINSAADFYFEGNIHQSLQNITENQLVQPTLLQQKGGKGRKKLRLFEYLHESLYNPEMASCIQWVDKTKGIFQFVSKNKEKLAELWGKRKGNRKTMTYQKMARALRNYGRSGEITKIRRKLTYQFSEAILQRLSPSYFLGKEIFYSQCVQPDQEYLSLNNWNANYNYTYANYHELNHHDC
# Procedure, shortened: as §1
# ELF4 = ELF4 (Homo sapiens, UniProt Q99607 1-663); conditions: protein: recombinant; tags: N-terminal GST; dsDNA, one strand shown
# Sequence of ELF4 (Q99607 whole entry): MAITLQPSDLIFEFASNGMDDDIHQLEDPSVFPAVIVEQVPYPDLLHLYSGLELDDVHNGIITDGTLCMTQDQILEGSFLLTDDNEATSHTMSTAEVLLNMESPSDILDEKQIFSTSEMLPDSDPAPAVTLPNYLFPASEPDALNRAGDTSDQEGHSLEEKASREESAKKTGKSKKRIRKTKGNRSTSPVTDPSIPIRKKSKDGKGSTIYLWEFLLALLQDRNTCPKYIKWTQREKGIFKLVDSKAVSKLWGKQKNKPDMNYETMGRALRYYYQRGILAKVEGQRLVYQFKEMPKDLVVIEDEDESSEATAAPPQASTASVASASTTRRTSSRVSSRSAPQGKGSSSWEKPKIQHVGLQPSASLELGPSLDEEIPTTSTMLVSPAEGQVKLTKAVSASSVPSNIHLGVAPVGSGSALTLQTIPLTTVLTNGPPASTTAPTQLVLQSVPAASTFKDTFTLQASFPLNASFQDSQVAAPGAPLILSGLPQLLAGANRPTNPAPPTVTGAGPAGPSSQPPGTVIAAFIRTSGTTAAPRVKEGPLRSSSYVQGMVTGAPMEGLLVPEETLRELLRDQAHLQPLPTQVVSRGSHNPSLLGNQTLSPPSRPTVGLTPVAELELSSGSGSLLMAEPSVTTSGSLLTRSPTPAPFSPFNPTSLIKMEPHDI
# Procedure, shortened: as §1
# ELK4 = target: T9, ELK4 (Homo sapiens, UniProt P28324-2 1-405); conditions: protein: recombinant; tags: N-terminal GST; dsDNA, one strand shown
# T9 sequence: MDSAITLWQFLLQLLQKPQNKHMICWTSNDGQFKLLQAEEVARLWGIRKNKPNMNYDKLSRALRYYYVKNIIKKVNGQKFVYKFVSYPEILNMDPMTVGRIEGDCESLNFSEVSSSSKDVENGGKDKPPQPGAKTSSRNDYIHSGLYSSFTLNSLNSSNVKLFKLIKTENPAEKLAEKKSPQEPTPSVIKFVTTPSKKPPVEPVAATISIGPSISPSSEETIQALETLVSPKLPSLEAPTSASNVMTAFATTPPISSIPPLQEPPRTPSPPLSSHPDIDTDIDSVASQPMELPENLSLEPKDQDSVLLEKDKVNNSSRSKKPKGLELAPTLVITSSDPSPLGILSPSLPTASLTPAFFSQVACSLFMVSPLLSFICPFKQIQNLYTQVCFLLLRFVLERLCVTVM
# Procedure, shortened: as §1
# ETV2 = target: T10, ETV2 (Homo sapiens, UniProt O00321 1-342); conditions: protein: recombinant; tags: N-terminal GST; dsDNA, one strand shown
# T10 sequence: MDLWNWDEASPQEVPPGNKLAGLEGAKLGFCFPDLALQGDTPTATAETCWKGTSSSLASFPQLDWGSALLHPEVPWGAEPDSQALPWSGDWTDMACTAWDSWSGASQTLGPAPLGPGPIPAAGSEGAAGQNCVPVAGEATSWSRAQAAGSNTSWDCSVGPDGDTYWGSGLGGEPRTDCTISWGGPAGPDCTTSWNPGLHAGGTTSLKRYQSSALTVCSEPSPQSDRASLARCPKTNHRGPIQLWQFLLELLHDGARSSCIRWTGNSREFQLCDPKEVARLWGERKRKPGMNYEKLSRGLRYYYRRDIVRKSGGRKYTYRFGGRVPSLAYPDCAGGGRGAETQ
# Procedure, shortened: as §1
# ELF3 = target: T11, ELF3 (Homo sapiens, UniProt P78545 1-371); conditions: protein: recombinant; tags: N-terminal GST; dsDNA, one strand shown
# T11 sequence: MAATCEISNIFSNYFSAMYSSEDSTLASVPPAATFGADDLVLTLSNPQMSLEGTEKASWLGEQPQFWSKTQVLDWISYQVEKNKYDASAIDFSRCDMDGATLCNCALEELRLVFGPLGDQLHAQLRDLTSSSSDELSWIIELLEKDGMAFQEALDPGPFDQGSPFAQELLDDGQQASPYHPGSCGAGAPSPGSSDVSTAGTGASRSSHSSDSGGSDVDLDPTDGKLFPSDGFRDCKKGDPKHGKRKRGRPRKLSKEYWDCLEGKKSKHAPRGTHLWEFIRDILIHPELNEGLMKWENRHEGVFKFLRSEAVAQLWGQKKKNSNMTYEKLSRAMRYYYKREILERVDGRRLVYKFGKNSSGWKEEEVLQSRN
# Procedure, shortened: as §1
# CRX = CRX (Homo sapiens, UniProt O43186 1-299); conditions: protein: recombinant; tags: N-terminal GST; dsDNA, one strand shown
# Sequence of CRX (O43186 whole entry): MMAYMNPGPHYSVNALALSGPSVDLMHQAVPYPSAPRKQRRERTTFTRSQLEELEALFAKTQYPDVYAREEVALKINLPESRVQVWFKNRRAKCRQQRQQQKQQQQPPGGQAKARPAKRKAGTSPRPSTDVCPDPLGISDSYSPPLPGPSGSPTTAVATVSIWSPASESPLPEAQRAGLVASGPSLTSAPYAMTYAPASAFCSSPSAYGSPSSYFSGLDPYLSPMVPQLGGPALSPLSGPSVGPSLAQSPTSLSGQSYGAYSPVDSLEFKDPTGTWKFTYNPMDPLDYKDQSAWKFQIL
# Procedure, shortened: as §1
# ETV1 = ETV1 (Homo sapiens, UniProt P50549 1-477); conditions: protein: recombinant; tags: N-terminal GST; dsDNA, one strand shown
# Sequence of ETV1 (P50549 whole entry): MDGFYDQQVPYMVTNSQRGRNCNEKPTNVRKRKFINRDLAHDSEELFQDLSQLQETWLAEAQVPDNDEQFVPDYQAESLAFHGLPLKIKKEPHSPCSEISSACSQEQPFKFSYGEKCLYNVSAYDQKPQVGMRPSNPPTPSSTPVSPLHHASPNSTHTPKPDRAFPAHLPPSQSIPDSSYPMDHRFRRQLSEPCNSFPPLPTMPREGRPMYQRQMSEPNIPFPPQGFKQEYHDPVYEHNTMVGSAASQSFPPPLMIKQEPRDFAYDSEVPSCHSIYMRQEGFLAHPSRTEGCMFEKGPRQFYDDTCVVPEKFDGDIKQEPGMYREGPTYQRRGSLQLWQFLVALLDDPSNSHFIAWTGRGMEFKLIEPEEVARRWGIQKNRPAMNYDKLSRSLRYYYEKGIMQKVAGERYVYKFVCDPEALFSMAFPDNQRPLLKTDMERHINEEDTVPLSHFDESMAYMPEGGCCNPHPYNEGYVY
# Procedure, shortened: as §1
sequence,measurement,setting,value
TTATAA,binding signal,FLI1,"1.21 fold enrichment (6-mer frequency, TF over GST control)"
same,binding signal,ELK1,"1.16 fold enrichment (6-mer frequency, TF over GST control)"
same,binding signal,GABPA,"1.15 fold enrichment (6-mer frequency, TF over GST control)"
same,binding signal,ERG,"1.14 fold enrichment (6-mer frequency, TF over GST control)"
same,binding signal,ELF1,"1.14 fold enrichment (6-mer frequency, TF over GST control)"
same,binding signal,EHF,"1.16 fold enrichment (6-mer frequency, TF over GST control)"
same,binding signal,SPI1,"1.16 fold enrichment (6-mer frequency, TF over GST control)"
same,binding signal,SPIB,"1.2 fold enrichment (6-mer frequency, TF over GST control)"
same,binding signal,ELK3,"1.33 fold enrichment (6-mer frequency, TF over GST control)"
same,binding signal,FEV,"1.16 fold enrichment (6-mer frequency, TF over GST control)"
same,binding signal,ETV5,"1.13 fold enrichment (6-mer frequency, TF over GST control)"
same,binding signal,HSF1,"1.79 fold enrichment (6-mer frequency, TF over GST control)"
same,binding signal,SPIC,"1.2 fold enrichment (6-mer frequency, TF over GST control)"
same,binding signal,ELF4,"1.11 fold enrichment (6-mer frequency, TF over GST control)"
same,binding signal,ELK4,"1.14 fold enrichment (6-mer frequency, TF over GST control)"
same,binding signal,ETV2,"1.12 fold enrichment (6-mer frequency, TF over GST control)"
same,binding signal,ELF3,"1.32 fold enrichment (6-mer frequency, TF over GST control)"
same,binding signal,CRX,"2.9 fold enrichment (6-mer frequency, TF over GST control)"
same,binding signal,ETV1,"1.13 fold enrichment (6-mer frequency, TF over GST control)"
